13 compounds from ChEMBL document CHEMBL4513135, “CO-ADD screening of IQOG CSIS (Spain) compounds” can be followed below.

By Inhibition is commonly meant the change of the read-out against control, counted positive when it falls.

Measured potencies and affinities stand elsewhere.

The subject of one experiment is Klebsiella pneumoniae. The note with it: Concentration 32 ug.mL-1; ASSAY_TEST Inhibition of Bacterial Growth; detection method Absorption (OD600); MEDIA CAMHB; plate type 384well; NBS; CORNING #3640; time 18 hr.
In a further experiment the test system is Candida albicans. The note with it: 32 ug/mL.
In the next experiment the test system is Cryptococcus neoformans. The note with it: Concentration 32 ug.mL-1; ASSAY_TEST Inhibition of Fungal Growth; detection method Resazurin; Absorption (OD600-OD570); plate type 384well; NBS; CORNING #3640. On the technique in general: Resazurin is reduced to fluorescent resorufin, in cell work by metabolically active cells.

On to `N#C[C@]1(Br)C(=N)Oc2ccc3ccccc3c2[C@@H]1c1ccc([N+](=O)[O-])cc1`, for which the Inhibition in the experiment with Klebsiella pneumoniae was 5.78%; in the experiment with Candida albicans, 6.21%; in the experiment on Cryptococcus neoformans, -3.1%.
In the case of `COc1nc(N)c(C#N)c(-c2ccccc2)c1C#N`, the results for the Inhibition with Klebsiella pneumoniae, in the experiment with Candida albicans and in the experiment on Cryptococcus neoformans were 5.51%, 1.23% and -13.41%, respectively.
With `N#CC1(Br)C(=NBr)Oc2ccc3ccccc3c2C1c1cccc([N+](=O)[O-])c1` (centres undefined), the Inhibition is 8.04% with Klebsiella pneumoniae, 7.45% in the experiment with Candida albicans and -42.61% in the experiment on Cryptococcus neoformans.
For the compound `CCOC(=O)C1=C(C)Oc2nc3c(c(N)c2C1c1ccc(O)c(OC)c1)CCC3` (centres undefined), the Inhibition was 2.99% in the experiment with Klebsiella pneumoniae, 0.9% in the experiment on Candida albicans and -66.64% in the experiment on Cryptococcus neoformans.
Take `COc1cc(C=NNC(=O)Cc2c[nH]c3ccccc23)ccc1O`: the Inhibition in the experiment on Klebsiella pneumoniae is -2.6%; in the experiment with Candida albicans, 0.74%; with Cryptococcus neoformans it was -1.83%.
For `N#Cc1c(N)nc(NCCCCC2CCN(Cc3ccccc3)CC2)c(C#N)c1-c1ccccc1`, the Inhibition in the experiment with Klebsiella pneumoniae is 9.09%; with Candida albicans it was 2.22%; in the experiment with Cryptococcus neoformans, 0.12%.
On the same counts, the results for `Nc1ccccc1C(=O)N/N=C/c1c[nH]c2ccccc12` are 18.84%, -0.37% and 0.1%.
Take `c1ccc(-c2nc3c4cnn(-c5ccccc5)c4ncn3n2)cc1`: the Inhibition with Klebsiella pneumoniae was 10.22%; with Candida albicans, -0.93%; in the experiment with Cryptococcus neoformans, -6.06%.
With `O=C(Cc1c[nH]c2ccccc12)NN=C1CCCCCC1`, the results for the Inhibition in the experiment with Klebsiella pneumoniae, in the experiment on Candida albicans and in the experiment with Cryptococcus neoformans were -21.31%, 1.07% and -2.54%, respectively.
With `CNN=C1N=C(SCc2ccccc2)SC1=O`, the Inhibition is 8.63% in the experiment on Klebsiella pneumoniae, -0.64% in the experiment with Candida albicans and -3.27% in the experiment with Cryptococcus neoformans.
Turning to `C#CCNc1nc(NCC#C)c(C#N)cc1C#N`, the Inhibition is -4.98% with Klebsiella pneumoniae, 3.76% in the experiment with Candida albicans and 23.66% with Cryptococcus neoformans.
On the same counts, the results for `CSC1=NC(=Cc2cn(C(c3ccccc3)(c3ccccc3)c3ccccc3)c3ccccc23)C(=O)N1C` are -25.3%, -0.44% and -10.07%.
Consider `O=C(NNCCc1ccccc1)c1cc2ccccc2[nH]1`, for which the results for the Inhibition with Klebsiella pneumoniae, in the experiment with Candida albicans and in the experiment with Cryptococcus neoformans were 0.93%, -1.59% and -3.77%, respectively.
